# Where a name gives a salt, the structure may show the parent alone.
# System: Danio rerio larvae (5 dpf)
# Test: startle (activity period 16 minus period 15, 20-s interval sound) minus DMSO control (percentage points); higher = stronger startle response than DMSO larvae
# Conditions: 10 µM; exposure time: 3 h pre-incubation + 3 h imaging
# Protocol: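 Wild-type 5 dpf zebrafish larvae (n=48 per drug, 96-well plates, 28.5 °C) were exposed to Tocris FDA-approved library compounds at 10 µM (0.1% DMSO) for 3 h before and 3 h during imaging. Images were taken every 6 s during visual (moving coloured lines) and acoustic stimuli, and larvae were tracked with the DeepLabCut-based Z-LaP Tracker. Each behavioural measure is the treated-group mean minus the DMSO vehicle control mean (n=844), in percentage points. This mapping covers compounds with 4-character plate codes.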
row,SMILES,startle
1,COc1cc2c(cc1OC)C1CC(=O)C(CC(C)C)CN1CC2 (stereo unspecified) [Tetrabenazine],-4.98
2,CC[C@@H](C(N)=O)N1CCCC1=O [Levetiracetam],1.63
3,C=C1C[C@@H]2[C@H](CC[C@]3(C)C(=O)CC[C@@H]23)[C@@]2(C)C=CC(=O)C=C12 [Exemestane],1.86
4,Cc1cccc([C@H](C)c2c[nH]cn2)c1C [Dexmedetomidine hydrochloride],9.98
5,C=CCN1C[C@H](C(=O)N(CCCN(C)C)C(=O)NCC)C[C@@H]2c3cccc4[nH]cc(c34)C[C@H]21 [Cabergoline],-9.97
6,N[C@@H]1C[C@H]1c1ccccc1 [Tranylcypromine hydrochloride],-9.63
7,CN1C[C@H](C(=O)N[C@]2(C)O[C@@]3(O)[C@@H]4CCCN4C(=O)[C@H](Cc4ccccc4)N3C2=O)C[C@@H]2c3cccc4[nH]cc(c34)C[C@H]21 [Dihydroergotamine mesylate],6.26
8,O=c1[nH]c2ccccc2n1C1CCN(CCCC(c2ccc(F)cc2)c2ccc(F)cc2)CC1 [Pimozide],0.33
9,CC(C)C[C@H]1C(=O)N2CCC[C@H]2[C@]2(O)O[C@](NC(=O)[C@@H]3C=C4c5cccc6[nH]c(Br)c(c56)C[C@H]4N(C)C3)(C(C)C)C(=O)N12 [Bromocriptine mesylate],-8.86
10,CC(O)(CS(=O)(=O)c1ccc(F)cc1)C(=O)Nc1ccc(C#N)c(C(F)(F)F)c1 (stereo unspecified) [Bicalutamide],0.428
11,CCN(C)C(=O)Oc1cccc([C@H](C)N(C)C)c1 [Rivastigmine tartrate],5.22
